# Shown are actives, neighbours in structure and some others; about 9.1% of the full set was active somewhere.
# M1 antagonist = antagonists of rat M1 muscarinic receptor; 3.4% of 64,000 active; Muscarinic acetylcholine receptor M1 (Rattus norvegicus), P08482; B-score at 10 µM; AID 628, 2007; CHO-M1 cells, Fluo-4 calcium, ACh EC80 antagonist mode; active compounds read low;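 active means calcium fluorescence response, raw or row-and-column corrected B-score, differing from the plate sample mean either way at a set confidence level, mostly lower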
# D1 mod = D1 CRE-luciferase signal change, two-sided – cell-based, HEK293 D1, dopamine EC30, D1 allosteric modulator project, primary screen | 5.9% of 58,000 active | dopamine EC30 potentiation; actives deviate in either direction | D(1A) dopamine receptor (Homo sapiens), P21728 | AID 641, 2007 | B-score at 10 µM;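 active means luminescence count or its row- and column-corrected plate score outside the 99.7% band of the plate's sample wells, on either side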
# Target sequence (P21728 whole entry, looked up): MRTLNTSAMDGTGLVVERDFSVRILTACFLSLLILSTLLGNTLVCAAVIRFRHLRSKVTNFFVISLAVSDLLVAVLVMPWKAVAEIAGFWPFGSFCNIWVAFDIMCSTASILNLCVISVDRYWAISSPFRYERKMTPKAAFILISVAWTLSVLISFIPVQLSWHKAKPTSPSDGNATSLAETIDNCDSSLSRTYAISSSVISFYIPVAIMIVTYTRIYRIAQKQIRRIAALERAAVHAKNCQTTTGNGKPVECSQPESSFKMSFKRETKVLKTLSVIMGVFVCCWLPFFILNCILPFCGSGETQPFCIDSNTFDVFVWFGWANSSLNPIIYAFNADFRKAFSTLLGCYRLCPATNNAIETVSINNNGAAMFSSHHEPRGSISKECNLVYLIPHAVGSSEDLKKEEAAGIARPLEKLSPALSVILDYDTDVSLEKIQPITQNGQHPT
# Htt clearance = clearance of mutant huntingtin inclusions, primary screen, imaging, HeLa Exon1htt(103Q)mCFP, confocal imaging. aggregate imaging; zero = plate's median compound well. inhibition, % at 1.5 µM. 0.42% of 47,000 active;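 active means inhibition of aggregate fluorescence above about 70%, also judged a hit by eye on the cell image, limit read from the data, passing the limit was not always enough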;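 further: cells exposed to compound for three days before fixation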
# M1 agonist = M1 muscarinic receptor agonists, primary screen, CHO-M1 cells, Fluo-4 calcium, agonist mode; Fluo-4 calcium fluorescence; active compounds read high; B-score at 10 µM; 3% of 64,000 active; AID 626, 2007;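 active means fluorescence rise, raw or as B-score row- and column-corrected plate score, outside the 99.7% band of its plate's samples, either direction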
# M1 antag conf = rat M1 muscarinic receptor antagonists, confirmation, CHO cells, Fluo-4 calcium, duplicate; ACh EC80 antagonism; active compounds read low; shares compounds with M1 antagonist; 43% of 1,700 active; calcium response (max-min fluorescence) at 10 µM;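 active means calcium response below the same-plate mean of wells given acetylcholine alone at its 80%-effect dose, minus 3 SD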
# mGluR4 antag = human mGluR4 response to M1 antagonist hits, M1 allosteric modulator project, cell-based, antagonist mode, secondary assay 1; 0.9% of 1,700 active; AID 678, 2007; fluorescence response (max-min) at 10 µM; shares compounds with M1 antagonist; CHO-mGluR4 calcium flux, Fluo-4 fluorescence, glutamate EC80; active compounds read low;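 active means fluorescence response below the plate's average for near-maximal glutamate wells, less 3 SD of those wells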;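 further: raw unnormalized fluorescence span taken in the window right after glutamate addition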
# Numbers stand for hits; . = inactive; / = not tested or not shown.
SMILES,M1 antagonist,D1 mod,Htt clearance,M1 agonist,M1 antag conf,mGluR4 antag
CCN(CC(=O)NC1CCCCC1)S(=O)(=O)c1ccc(Cl)cc1,-3.21,.,.,.,.,.
Cc1cc(/N=C/C=C2\N(C)c3ccccc3C2(C)C)n(CCC#N)n1,.,.,.,.,/,/
Cn1c(COc2ccc3ccccc3c2)nnc1SCC(N)=O,-0.16,.,/,.,.,.
Cc1ccc(C2C=C(c3ccc4c(c3)OCO4)Nc3ncnn32)cc1 (configuration not stated),.,.,/,.,/,/
Cc1ccc2[nH]c3c(N4CCCCCC4)ncnc3c2c1,-2.74,/,/,.,387,178
CCOC(=O)NC1(C(F)(F)F)C(=O)N(Cc2ccccc2)C2=C1C(=O)CC(C)(C)C2 (configuration not stated),/,/,.,/,/,/
CCOC(=O)C1CCN(C(=O)CNS(=O)(=O)c2cccs2)CC1,.,.,/,.,/,/
Cc1nnc(SCC(=O)N2CCC(Cc3ccccc3)CC2)n(N)c1=O,-3.04,.,/,.,.,.
CCOC(=O)N1CCN(c2nc(SC)nc3sc4c(c23)CC(C)(C)OC4)CC1,.,.,/,.,/,/
CC1Cc2ccccc2N1CC(=O)NC(=O)NCc1ccco1 (configuration not stated),-4.1,/,/,.,.,.
CCCn1nc(NC(=O)c2ccco2)c2cc3ccc(C)cc3nc21,.,.,/,.,/,/
CCOC(=O)C1CCCN(C(=O)c2cnn3c(C(F)(F)F)cc(-c4ccccc4)nc23)C1 (configuration not stated),.,.,/,.,/,/
COC(=O)c1ccc(OCCN2C3=NCCN3c3ccccc32)cc1,-9.04,/,.,.,440,.
COCCN1C(=O)C(=O)/C(=C(/O)c2cccc(S(=O)(=O)N(C)C)c2)C12C(=O)N(C)c1ccccc12 (configuration not stated),.,.,.,.,/,/
Cn1nc(-c2ccc(C(=O)Nc3cccnc3)cc2)c2ccccc2c1=O,.,.,.,.,/,/
CCN1CCN(CCCNC(=O)c2cc3cc4ccc(OC)cc4nc3o2)CC1,-3.88,.,.,.,.,.
Cc1ccc(-c2nnc3sc(C4COc5ccccc5O4)nn23)cc1 (configuration not stated),-3.4,.,/,.,.,.
O=S1(=O)CCC(SCc2nc3sccn3c2Br)C1 (configuration not stated),.,.,/,.,/,/
O=C1CC(c2ccco2)Cc2nc(N3CCN(Cc4ccc5c(c4)OCO5)CC3)ncc21 (configuration not stated),-1.9,.,/,.,509,.
CCOC(=O)c1[nH]c2c(c1C)C(=O)CC(c1ccc(OC)c(OC)c1)C2 (configuration not stated),.,.,/,.,/,/
CN(CCC#N)C(=O)COC(=O)c1ccc(Cl)c(S(N)(=O)=O)c1,-12,.,.,.,.,.
Cc1cc(C)n(-c2nnc(C)n2/N=C/c2ccco2)n1,.,.,/,.,/,/
CC(=O)Nc1ccc(N2CCN(C(=O)c3cccs3)CC2)cc1,.,.,/,.,/,/
Cc1ccc(OCCN2CCN(C(=O)CCC(=O)Nc3nnc(C)s3)CC2)cc1,.,.,.,.,/,/
CC(=O)Nc1cccc(OCC(O)Cn2c(C)nc3ccccc32)c1 (configuration not stated),/,/,.,/,/,/
SMILES,M1 antagonist,D1 mod,Htt clearance,M1 agonist,M1 antag conf,mGluR4 antag
Nc1n[nH]c(-c2ccccc2)c1-c1ccccc1,.,.,.,.,/,/
CCCNC(=O)Cn1c(=O)oc2ccccc21,/,/,.,/,/,/
CN(C)c1nc2c(c(=O)[nH]c(=O)n2C)n1Cc1ccccc1Br,-2.9,.,/,.,.,.
CCOc1ccccc1NC(=O)C1CCCCN1S(=O)(=O)c1ccc(F)cc1 (configuration not stated),/,/,.,/,/,/
CC(C)C[C@H](NC(=O)OC(C)(C)C)c1nnc(SCC(=O)Nc2ccc(Br)cc2)o1,-3.1,.,.,.,.,.
Cc1oc(-c2ccc(Cl)cc2)nc1CN1CCCC(C(=O)NCCCN2CCCC2=O)C1 (configuration not stated),-4,.,/,.,.,.
COCCNC(=O)c1ccc(CN2CCOCC2)cc1,/,/,.,/,/,/
COc1cccc(C(=O)Nc2nc3c(s2)CN(C)CC3)c1,/,/,.,/,/,/
C=C(C)Cn1c(SCC)nc2ccccc2c1=O,-4.1,.,.,.,.,.
Cc1ccc(NC(=O)c2ccco2)c(NC(=O)c2cccs2)c1,-3.89,.,.,.,.,.
CCOC(=O)c1c(NC(=O)CSc2nnc(-c3ccccc3)n2CC)sc(C(C)=O)c1C,-1.2,.,.,.,.,.
COc1ccc(C2CCCN2C(=O)Nc2ccc(Cl)cc2)cc1OC (configuration not stated),/,/,.,/,/,/
COc1cc(NC(=O)c2cccs2)ccc1NC(=O)c1ccco1,-2.8,.,/,.,.,.
N#CCCn1c(SCC(=O)N2CCN(S(=O)(=O)c3ccccc3)CC2)nc2ccccc21,-10.4,.,.,.,199,.
c1ccc(-c2cc3c(N4CCOCC4)ncnc3s2)cc1,-2.59,14,/,.,.,.
CCOC(=O)N1CCN(C(=O)C2CCCN(Cc3nc(-c4ccc(Cl)cc4)oc3C)C2)CC1 (configuration not stated),-3.8,.,.,.,343,.
Cc1ccccc1NC(=O)COC(=O)CN1C(=O)NC(C)(C)C1=O,/,/,.,/,/,/
CCOC(=O)N1CCN(C(=O)c2ccc3c(c2)sc2nc(-c4ccccc4)cn23)CC1,-2.9,/,/,.,397,.
CS(=O)(=O)Nc1ccccc1C(=O)Nc1cccc(Cl)c1,-2.5,.,.,.,.,.
CCS(=O)(=O)Nc1ccc2c(c1)N(C(C)=O)c1ccccc1CC2,.,.,.,.,/,/
Cc1ccc(-c2noc(CCC(=O)N3CCCc4ccccc43)n2)cc1,.,.,/,.,/,/
Nn1c(-c2cccs2)nc2sc3c(c2c1=O)CCCC3,-4.4,.,/,.,.,.
CC1S/C(=C(\C#N)C(N)=O)N(c2ccc(F)cc2)C1=O (configuration not stated),.,.,.,.,/,/
Cc1cc(C)c(S(C)(=O)=O)c(Oc2ccc(C(C)(C)C)cc2)n1,/,/,.,/,/,/
COc1ccc(OC)c(NC(=O)COC(=O)c2ccc(-n3cnnn3)cc2)c1,.,.,.,.,/,/
CC(=O)Cc1nsc(NC(=O)c2cc(-c3ccccc3Cl)oc2C)n1,.,.,/,.,/,/
OCC1CCCN(Cc2ccc(-c3ccccc3)cc2)C1 (configuration not stated),-2.85,.,/,.,392,.
COc1ccc2[nH]c3c(c2c1)CN(C)CC3,-1.94,.,.,.,.,.
N#CC1=C(N)SC(N)=C(C#N)C1CCc1ccccc1,-4.57,.,/,.,.,.

# Source: PubChem BioAssay
